For experiment [1], the system named is thyroid hormone receptor (rat, GH3 cells). The experiment is described as follows: qHTS assay to identify small molecule agonists of the thyroid receptor (TR) signaling pathway (AID 743066; calls by dose curve).
Experiment [2] is described as follows: qHTS assay to identify small molecule antagonists of the estrogen receptor alpha (ER-alpha) signaling pathway using the BG1 cell line - cell viability counter screen (AID 743081;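 note: compound given together with 17beta-estradiol as the ER stimulus; nearly all actives have a fitted effect of over 45% in size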; note: potency is the fitted concentration of half-maximal effect). (In general: Quantitative high-throughput screening tests each substance at several concentrations.)
The target of a further experiment is Aromatase (Homo sapiens) (UniProt P11511). The experiment is described as follows: qHTS assay to identify aromatase inhibitors (AID 743083). Note: nearly all actives have a fitted effect of over 55% in size. Note: potency is the fitted concentration of half-maximal effect.
The nature of experiment [3]: qHTS assay to identify small molecule antagonists of the estrogen receptor alpha (ER-alpha) signaling pathway - cell viability counter screen (AID 743074; calls by dose curve;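 note: HEK293 cells carrying ER-alpha-UAS-bla reporter stimulated with 17beta-estradiol; nearly all actives have a fitted effect of over 45% in size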; note: potency is the fitted concentration of half-maximal effect).
In experiment [4] the target is Estrogen receptor (Homo sapiens) (UniProt P03372). The experiment is described as follows: qHTS assay to identify small molecule agonists of the estrogen receptor alpha (ER-alpha) signaling pathway (AID 743075; calls by dose curve;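 note: HEK293 GripTite cells with ER-alpha and UAS-driven beta-lactamase reporter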; note: potency is the fitted concentration of half-maximal effect).
Experiment [5] has the same target. Kind of experiment: qHTS assay to identify small molecule agonists of the estrogen receptor alpha (ER-alpha) signaling pathway using the BG1 cell line (AID 743079). Note: nearly all actives have a fitted effect of over 20% in size. Note: potency is the fitted concentration of half-maximal effect. The conditions noted are these: BG1Luc4E2 cells, ERE-luciferase agonist, 22 h; activation: at 70.3 µM (top of the series).
Experiment [6] can be described thus: qHTS assay to identify small molecule antagonists of the estrogen receptor alpha (ER-alpha) signaling pathway using the BG1 cell line (AID 743080; calls by dose curve;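 note: BG1 cells stimulated with 17beta-estradiol alongside compound; nearly all actives have a fitted effect of over 25% in size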). An outline of the steps:
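Quantitative HTS on the Tox21 10K library: BG1 cells with endogenous ER-alpha and ERE-luciferase reporter, 17beta-estradiol stimulation, 21.5 h compound exposure, luminescence endpoint with parallel fluorescence cytotoxicity counter-read.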

The target in experiment [7] is Estrogen receptor (Homo sapiens) (UniProt P03372). The experiment is described as follows: qHTS assay to identify small molecule antagonists of the estrogen receptor alpha (ER-alpha) signaling pathway (AID 743069; active = well fitted curve in the direction sought with a large enough effect in the signal ratio in the repeat runs, not every such curve was filed as active; inconclusive = weak or mixed curves, or effect the other way; inactive = no such curve, though single readings can be large or run the other way; the % refers to the signal ratio; note: potency is the fitted concentration of half-maximal effect). An outline of the steps:
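Reporter cells (ER-alpha-bla, HEK293 background) are conditioned overnight in stripped-serum medium (2% charcoal-stripped FBS). Compound and 17beta-estradiol exposure runs 18 hr at 37C, 5% CO2.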

“And” between values parts separate entries of the source, which are not always exact repeats. Equal entries are not always repeated. The source made the active and inactive calls. Unless noted, calls come from the whole dose curve; as a rule, active = well fitted curve in the direction sought with a large enough effect in the repeat runs; inconclusive = weak or mixed curves; inactive = no such curve, though single readings can be large; an effect the other way counts as inactive or inconclusive.
% is set by controls: 0 for no effect and ±100 for the full control effect.

Chain of Estrogen receptor (Homo sapiens) (P03372 whole entry, looked up): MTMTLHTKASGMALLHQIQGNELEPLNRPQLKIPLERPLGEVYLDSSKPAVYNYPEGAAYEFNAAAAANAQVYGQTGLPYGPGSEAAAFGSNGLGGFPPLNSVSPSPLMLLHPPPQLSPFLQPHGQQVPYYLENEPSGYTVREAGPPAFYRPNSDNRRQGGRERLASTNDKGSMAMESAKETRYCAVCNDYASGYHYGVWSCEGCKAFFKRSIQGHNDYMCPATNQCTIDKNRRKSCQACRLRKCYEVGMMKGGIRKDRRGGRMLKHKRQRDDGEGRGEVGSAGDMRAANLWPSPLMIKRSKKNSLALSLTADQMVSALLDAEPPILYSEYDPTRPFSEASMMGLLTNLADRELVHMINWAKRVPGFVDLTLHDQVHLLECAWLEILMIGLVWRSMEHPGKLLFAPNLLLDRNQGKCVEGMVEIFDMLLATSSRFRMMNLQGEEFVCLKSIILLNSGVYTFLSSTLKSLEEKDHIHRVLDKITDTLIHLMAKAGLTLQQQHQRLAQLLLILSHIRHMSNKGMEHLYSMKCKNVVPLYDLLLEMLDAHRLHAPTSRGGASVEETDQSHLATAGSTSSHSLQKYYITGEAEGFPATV
Chain of Aromatase (Homo sapiens) (P11511 whole entry, looked up): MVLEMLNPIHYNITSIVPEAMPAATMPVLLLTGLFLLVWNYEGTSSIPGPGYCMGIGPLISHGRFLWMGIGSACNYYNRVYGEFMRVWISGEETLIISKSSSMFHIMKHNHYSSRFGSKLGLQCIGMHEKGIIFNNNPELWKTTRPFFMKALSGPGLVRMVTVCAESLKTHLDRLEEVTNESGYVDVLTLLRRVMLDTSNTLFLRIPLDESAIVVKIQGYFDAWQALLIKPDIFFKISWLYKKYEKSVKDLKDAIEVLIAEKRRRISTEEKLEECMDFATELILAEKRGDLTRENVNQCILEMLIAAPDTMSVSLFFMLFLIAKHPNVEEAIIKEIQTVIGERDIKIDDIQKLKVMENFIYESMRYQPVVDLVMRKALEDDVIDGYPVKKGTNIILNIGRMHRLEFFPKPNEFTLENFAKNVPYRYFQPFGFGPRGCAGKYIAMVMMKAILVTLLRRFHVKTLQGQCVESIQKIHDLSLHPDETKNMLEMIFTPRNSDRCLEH

Regarding `CN1CCc2c(c3ccccc3n2Cc2ccccc2)C1`, the Potency result (in experiment [1]; in experiment [2]; in the experiment with Aromatase (Homo sapiens)) was “inactive” throughout.

Consider `CCCCCCCCCCCCCCCC(=O)O[C@@H]1CC(C)=C(/C=C/C(C)=C/C=C/C(C)=C/C=C/C=C(C)/C=C/C=C(C)/C=C/C2=C(C)C[C@@H](OC(=O)CCCCCCCCCCCCCCC)CC2(C)C)C(C)(C)C1`, for which the Potency entry in experiment [1], in experiment [3], in experiment [4], in experiment [5], in experiment [6] and in experiment [2] was “inactive” throughout. For the same molecule, the Potency entry with Aromatase (Homo sapiens) was “inactive”.

For the molecule `CC(=O)O[C@]1(C(C)=O)CC[C@H]2[C@@H]3CCC4=CC(=O)CC[C@]4(C)[C@@]3(F)[C@@H](O)C[C@@]21C`, the Potency result (in experiment [1]; in experiment [3]; in experiment [2]; with Aromatase (Homo sapiens)) was “inactive” in each case. For the same molecule, the Potency in experiment [5] was 2.66 µM (active).

As to `CCCC(=O)Nc1c(I)cc(I)c(CC(CC)C(=O)O)c1I` (centres undefined), the Potency result in experiment [1], in experiment [7], in experiment [3], in experiment [4], in experiment [5] and in experiment [6] was “inactive” each time. The Potency entry with Aromatase (Homo sapiens) is “inactive”.

Turning to `COC(F)(F)C(Cl)Cl`, the Potency result in experiment [7], in experiment [3], in experiment [4], in experiment [5], in experiment [6] and in experiment [2] was “inactive” throughout. In addition, the Potency result with Aromatase (Homo sapiens) is “inactive”.

On to `Clc1ccc(COC(Cn2ccnc2)c2ccc(Cl)cc2Cl)c(Cl)c1` (centres undefined), for which the Potency entry in experiment [7], in experiment [3], in experiment [4], in experiment [5], in experiment [6] and in experiment [2] was “inactive” throughout.

On to `CN(C)CCOc1ccccc1Cc1ccccc1` (tested in a mixture with another compound), for which the Potency entry (in experiment [1]; in experiment [3]; in experiment [2]; with Aromatase (Homo sapiens)) was “inactive” each time.

For `Nc1c(Br)cc(Br)cc1CNC1CCC(O)CC1` (centres undefined), the Potency entry in experiment [7], in experiment [3], in experiment [4], in experiment [5], in experiment [6] and in experiment [2] was “inactive” in each case. The Potency result in the experiment with Aromatase (Homo sapiens) is “inactive”.

With `Cc1cc(C(=O)NNCc2ccccc2)no1`, the Potency entry (in experiment [7]; in experiment [3]; in experiment [4]; in experiment [2]; with Aromatase (Homo sapiens)) was “inactive” throughout. Besides, the Potency in experiment [5] was 5.07 µM (active).

On to `C[N+]1(C)CCN(CC(O)(c2ccccc2)C2CCCCC2)CC1` (centres undefined), for which the Potency entry (in experiment [3]; in experiment [2]; in the experiment with Aromatase (Homo sapiens)) was “inactive” in each case.

On to `CC1(C)S[C@@H]2[C@H](NC(=O)C(N)c3ccccc3)C(=O)N2[C@H]1C(=O)OC1OC(=O)c2ccccc21` (some centres undefined), for which the Potency result (in experiment [3]; in experiment [2]; with Aromatase (Homo sapiens)) was “inactive” throughout.

For the molecule `CCC(=O)OCC(=O)[C@@]1(OC(=O)CC)[C@@H](C)C[C@H]2[C@@H]3CCC4=CC(=O)C=C[C@]4(C)[C@@]3(F)[C@@H](O)C[C@@]21C`, in experiment [3], the Potency entry is “inactive”. In addition, the Potency in experiment [4] is 23.9 µM [fluorescent] (active); with Aromatase (Homo sapiens) it was 3.76 µM (active).

In the case of `CO[C@H]1C=CO[C@@]2(C)Oc3c(C)c(O)c4c(O)c(c(/C=N/N5CCN(C6CCCC6)CC5)c(O)c4c3C2=O)NC(=O)/C(C)=C\C=C[C@H](C)[C@H](O)[C@@H](C)[C@@H](O)[C@@H](C)[C@H](OC(C)=O)[C@@H]1C`, the values for the Potency (in experiment [7]; in experiment [2]; with Aromatase (Homo sapiens)) were 19 µM [inconclusive] (active), 26.6 µM (active) and 33.5 µM (active), respectively. Further, the Potency entry in experiment [3] and in experiment [4] was “inactive” each time.

`CC(NNC(=O)c1ccccc1)c1ccccc1` (centres undefined): the Potency entry (in experiment [3]; in experiment [2]; in the experiment with Aromatase (Homo sapiens)) was “inactive” each time.

Take `CO[C@H]1C[C@@H]2CC[C@@H](C)[C@@](O)(O2)C(=O)C(=O)N2CCCC[C@H]2C(=O)O[C@H]([C@H](C)C[C@@H]2CC[C@@H](OC(=O)C(C)(CO)CO)[C@H](OC)C2)CC(=O)[C@H](C)/C=C(\C)[C@@H](O)[C@@H](OC)C(=O)[C@H](C)C[C@H](C)/C=C/C=C/C=C/1C`: the Potency entry (in experiment [7]; in experiment [3]; in experiment [4]; in experiment [6]; in experiment [2]; in the experiment with Aromatase (Homo sapiens)) was “inactive” throughout. Further, in experiment [5], the Potency was 23.7 µM (active).

For the molecule `CCN(CC)Cc1cc(Nc2ccnc3cc(Cl)ccc23)ccc1O`, the Potency entry (in experiment [3]; with Aromatase (Homo sapiens)) was “inactive” throughout.

For `CC[C@@]1(O)C[C@H](O[C@H]2C[C@H](N(C)C)[C@H](O[C@H]3C[C@H](O)[C@H](O[C@H]4CCC(=O)[C@H](C)O4)[C@H](C)O3)[C@H](C)O2)c2c(cc3c(c2O)C(=O)c2c(O)cccc2C3=O)[C@H]1C(=O)OC`, the values for the Potency (in experiment [7]; in experiment [5]; with Aromatase (Homo sapiens)) were 6.01 µM [inconclusive] (active), 2.98 µM (active) and 2.66 µM (active), respectively. The Potency entry in experiment [3] was “inactive”.

Consider `CCOC(=O)C1=C(COCCN)NC(C)=C(C(=O)OC)C1c1ccccc1Cl` (centres undefined), for which the Potency entry in experiment [3] and in experiment [2] was “inactive” each time. Besides, the Potency with Aromatase (Homo sapiens) was 29.8 µM (active) and 9.44 µM (active).

Consider `OCC(S)CS` (centres undefined), for which the Potency entry (in experiment [7]; in experiment [3]; in experiment [4]; in experiment [5]; in experiment [2]; with Aromatase (Homo sapiens)) was “inactive” in each case.

With `CC(C)(C)C(=O)OCOC(=O)[C@@H]1N2C(=O)[C@@H](N=CN3CCCCCC3)[C@H]2SC1(C)C`, the Potency entry (in experiment [7]; in experiment [3]; in experiment [4]; in experiment [5]; in experiment [6]; with Aromatase (Homo sapiens)) was “inactive” in each case.

As to `CCNC(=O)[C@@H]1CCCN1C(=O)[C@H](CCCN=C(N)N)NC(=O)[C@H](CC(C)C)NC(=O)[C@@H](CC(C)C)NC(=O)[C@H](Cc1ccc(O)cc1)NC(=O)[C@H](CO)NC(=O)[C@H](Cc1c[nH]c2ccccc12)NC(=O)[C@H](Cc1cnc[nH]1)NC(=O)[C@@H]1CCC(=O)N1`, the Potency result (in experiment [3]; in experiment [6]; in the experiment with Aromatase (Homo sapiens)) was “inactive” in each case.

In the case of `CCCCC(=O)O[C@H]1CC[C@H]2[C@@H]3CCc4cc(O)ccc4[C@H]3CC[C@]12C`, the Potency entry (in experiment [3]; in experiment [6]; in experiment [2]; with Aromatase (Homo sapiens)) was “inactive” each time. In experiment [4], the Potency was 0.0006 µM [inconclusive] (active). Further, the activation in experiment [5] was 61.2% (active).

As to `CC(C)CN(C[C@@H](O)[C@H](Cc1ccccc1)NC(=O)O[C@@H]1CCOC1)S(=O)(=O)c1ccc(N)cc1`, the Potency result (in experiment [7]; in experiment [3]; in experiment [4]; in experiment [2]; in the experiment with Aromatase (Homo sapiens)) was “inactive” throughout.

On to `CC[C@H](C)[C@H]1O[C@]2(CC[C@@H]1C)C[C@@H]1C[C@@H](C/C=C(\C)[C@@H](O[C@H]3C[C@H](OC)[C@@H](O[C@H]4C[C@H](OC)[C@@H](O)[C@H](C)O4)[C@H](C)O3)[C@@H](C)/C=C/C=C3\CO[C@@H]4[C@H](O)C(C)=C[C@@H](C(=O)O1)[C@]34O)O2`, for which the Potency was 7.56 µM [inconclusive] (active) in experiment [7] and 19 µM (active) in experiment [3]. The Potency entry with Aromatase (Homo sapiens) is “inactive”.

The values are drawn from PubChem BioAssay (Tox21).
